# Results reported in PubChem BioAssay AID1508600 (Functional Genomics Laboratory (NCATS/FGL), 2020).
# The campaign covered roughly 53,000 sequences. About 3,700 (7%) were called active. Many of the other results were omitted from the sample, so actives are more common in it than they were. Unmarked numbers belong to inactive results.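 The calls were made as follows: active = gene knockdowns whose robust z-score for IL-1 alpha signal is at least 2 or at most -2, so actives lie on both sides; inactive = the rest.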
# Assay: Components of the Cytosolic LPS Sensing Pathway: Gene Identification via Genome-wide siRNA Screen;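 also: robust z of the log signal after scaling to non-targeting control siRNA wells of the plate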
# Settings: RAW264.7 macrophages, IL-1a HTRF, actives lie on both sides, screened at 100 nM (by protocol), cells primed 5 h with Pam3CSK4 first
# How it was run: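 Mouse macrophage line RAW264.7 is transfected with siRNA (100 nM final), grown 48h, primed with TLR ligand Pam3CSK4 5 h and given intracellular LipidA 24 h. IL-1a in supernatant is read by HTRF and viability by luminescence.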
row,Sequence,z-score
1,GGCCAAACAAGACCCAUCUTT against Ppil2,-0.621
2,GCAUUUCGACGCGGCUUUUTT against Snapc1,0.617
3,CCUACUAUACAAUUCUGCUTT against Clns1a,0.556
4,GGUGAUCUGGACCAAGAUGTT against Lcp1,-0.52
5,GCAAAAAGGCAGUAUUCUATT against Atp23,0.449
6,GGGCAAACCCAAGACCUUATT against Sgms2,-0.0749
7,GGGAGUAUUACCUCCUUCATT against Igbp1b,0.00303
8,GGCAACCAGUCUCAUCAAUTT against Scgb1b27,-0.927
9,GGUCUCGCUCCAAGGAAGATT against Tra2b,2.56 (active)
10,GCCAAGUAAAACCAAAUGUTT against Ldlrad4,-1.85
11,GGAAAACAACGAAUUGCUCTT against Uri1,0.791
12,GGUGUCCAUGCUAGCUGUATT against Best2,2.97 (active)
13,GGAGACUGAGGAAGAAUCUTT against Atcay,-0.302
14,CCUAGGGACAUUGGUUAUUTT against Sema4f,2.16 (active)
15,GGGAGCCAAAGUGAGAUUUTT against Azin2,0.736
16,GGUGGAGGCAGGAAAAUCUTT against Mrpl57,-0.808
17,GCGUAACGCAGCAGCUAAGTT against Tarbp2,-3.01 (active)
18,GCUUCUAAUUGGAGAUUGCTT against Bex3,-1.39
19,GGAAAAAAUCUGCAUCCGATT against Neu1,-0.415
20,GCGAACGAGACACUUCAAUTT against Pla2g4a,1.51
21,GCUGUCUCUACGUUGGAGATT against Adamts2,0.145
22,GGCAAACAUCUGUAUCUAUTT against Golph3,-0.571

row,Sequence,z-score
1,GGAAGAGAAGUUGUCCAAATT against Creld1,0.477
2,GGAGAUGCUAGAAAUUGUGTT against Hpca,-0.909
3,CCUCUGUUUGUGCGCCAUATT against Uqcrfs1,0.402
4,GCUACAACAAGACAAAGUCTT against Tada1,1.84
5,GGAAGCAGAGCAGCUGUUUTT against Skiv2l,-0.567
6,GGUCGAAAUGAUCUCCAACTT against Poli,-0.687
7,CCGGAUGUGCCUUGUCUACTT against Ckap5,-1.58
8,GCGAUCACAGACAUCAUUGTT against Rabgef1,-0.423
9,CCUGGUGUUCGUGUACCUGTT against Cdk5r2,3.1 (active)
10,GCAAUCAUUUCUUCAUCUATT against Olfr148,0.255
11,GCUAUGGGAUAUGAGCUGATT against Antkmt,-0.75
12,GGAUCUUAAGUCCUAACAUTT against Tacc3,-2.37 (active)
13,CCCGGGUCUUUGAUAUCUUTT against Evi5l,2.03 (active)
14,GGAGAAAUAUGUAUGUACATT against Ece2,2.01 (active)
15,GGACCAUCCUACAUCGGUCTT against Fpgs,1.02
16,GGCUUCCUCAAGAACUUUCTT against Acly,0.0643
17,GCCUGUUUAGAAUUAGAGATT against Plekhs1,0.135
18,GCAGACAUUGCACAAACCCTT against Ankrd10,0.355
19,GGUUGAGUAGUUGAUUUUCTT against Hemgn,0.663
20,GGGAGAAAAUUGGCUUAGATT against Dclre1b,0.424
21,GGGACAAUGAAUGUGAUCUTT against Adam39,-2.81 (active)
22,GAUGGAUCGAACUCUGCACTT against Stard10,-0.957

row,Sequence,z-score
1,GGAGGUCCAGGAUUUUAUATT against Styk1,1.12
2,CGUGUAAGUUUUGAUUCUATT against Calr,0.815
3,GGGACAAGUGGUUGAAACCTT against Prmt8,-2.01 (active)
4,GGAGAAAUAAAUGACUUGCTT against Zswim2,-0.762
5,GCGUGAGCUUAAGAAGCAATT against Leng8,1.46
6,GGCAAGAUGCACAAGACUUTT against Cacna1s,2.6 (active)
7,GGUAACCUAGUGUAAGUUUTT against Atg2b,-0.0782
8,GCAUCGAAAAUCUUUCCAATT against Fibcd1,1.6
9,GGAGCAUCUCUCCAGAUUGTT against Igsf9,0.567
10,CCAAUCUCCUGUUGUUAAATT against Mlf1,0.557
11,GGAUUUAUCCCAAAAUCUATT against Tmem26,0.42
12,GCCCUACCCUCAUCAUAAATT against Tmem94,-1.36
13,GGCAUAAACCUUCUUGCUCTT against Ccl22,-0.221
14,GGUCAGGCUGAGGAAUUCATT against Cyp2s1,-0.562
15,GGCCAAUUUCUUCACUUCUTT against Ints11,-0.809
16,GGAGAAAGUGUCCUCUGUGTT against Olfr924,-2.41 (active)
17,GGAACGACAAUAAAGCUUATT against Ninj1,0.029
18,GGCAGUUAUCUCCUAAUGCTT against Zfp934,-0.383
19,CGAUCAAAAAAAUCGUGUGTT against Cfap97,0.587
20,GGACAUUGUCACAUCAUUCTT against Slc2a6,1.64
21,GCCUAUUCACCAAAUCACATT against Frrs1,0.408
22,GCAGUUAUCCGUAUUUAAATT against Ctnnbl1,1.18

row,Sequence,z-score
1,CCCGUCAAUACCACUUACCTT against Sidt2,2.19 (active)
2,CGACGAACCUGAGUAUAUUTT against Canx,-0.0578
3,GGUAAACCAAACAAAACCATT against Rpl35a,0.264
4,GGGAAUGCACUACAACUACTT against Chpf,1.16
5,CCAAAUCCCAGAGUUAUUUTT against Htr2c,0.361
6,CGCAAACAAACCUUAACAGTT against Maneal,2.21 (active)
7,CCAGUAUUUGAGAAUUCUGTT against Gm4788,-0.763
8,CCCAAGCACCAGCCCUAUATT against Frmd8,-1.58
9,GGCUUUGAAAGUUACUACUTT against Zfp609,1.22
10,GGAACUGACUGCCUAUUCCTT against Gnb3,1.08
11,GCAUUCAUGUGCUCUGCCCTT against Ifitm6,-0.952
12,GCUCAUGUCUUAUUUGGAUTT against Klhl15,-0.393
13,GGCCUGGAUGGAAAUUUGCTT against Fabp4,-0.851
14,GGACAACUACAUUGUACUGTT against Insr,-1.16
15,GGAAAGAAAGACUAGUAAATT against Cpne1,0.815
16,CGUAGACUCCAAGCUCAAUTT against Ddx54,-1.31
17,GCUGUGCAAGGUGAGGAAATT against Rps4l,1.25
18,GGAAUGCAGCCAUCCUAUCTT against Mia,0.0985
19,GGAGAUCUGUGAUGAGGUGTT against Nudt22,2.07 (active)
20,GCUUAUUGAACUAUUGUUGTT against Trpc4,3.72 (active)
21,GGAUAAGAAGAUGAGGCAGTT against Mns1,-0.0977
22,GCCUGGAUACAAUUACCCUTT against Tc2n,-0.893

row,Sequence,z-score
1,GCAUGCGCCCUAAAGGAAATT against Zmynd15,0.687
2,GGAAUGGACCUCAAAAUUGTT against Vmp1,0.532
3,GGUGGUUAUGAUCUAUGAUTT against Dazap1,-1.43
4,GGAUGUAUGAUGCAGUUAUTT against Olfr1211,1.89
5,GAUGCCUUUUAUGGGUGCATT against Olfr61,0.0552
6,GCCGAGCUCAUCAUCAUGATT against Prss40,2.5 (active)
7,GAAGGUGAAGUGCAGGAAGTT against Fxyd7,-0.081
8,GGGUAUUCUGUGUGUUACUTT against Hsd3b1,2.06 (active)
9,GGGAAUCGGACCAACUUACTT against Adssl1,3.64 (active)
10,CGAGUGUGAGCUACAGCGUTT against Agrn,2.74 (active)
11,GCGGCUACUCAUAUAAGUCTT against Trappc8,-0.5
12,GCGUGUAGGAAUAAUACCUTT against Psmc6,-2.66 (active)
13,GGCACAGAGAUUGAAGAUCTT against Sry,2.04 (active)
14,GAACAUGGAAAGCAGCAUUTT against Lce1m,-0.757
15,CCAAGGUGCUGUUGGUAUATT against Ssr2,0.248
16,GGAGAAGAGGACAGAAGCCTT against Akt1s1,0.757
17,GGGUGUCUUUCCUGUGUGATT against Pkmyt1,-0.804
18,GGGAUAAAUAUGAAGAAAGTT against Tacc2,-1.46
19,GGUGUCCACGGUGGUUUGATT against Pfn1,-0.268
